Results: PubChem BioAssay AID1159580 (chemical genetic matrix, 2015)
In all, about 5,500 compounds went through this assay and about 2,000 (36%) were called active. Inconclusive results (about 18%) are left out. Cut-off read from the data, not from the text of the source: active = normalized growth mostly below about 0.91 (no sharp cut-off); inconclusive = no clear call, values can overlap the other calls; inactive = mostly above about 0.92. The list shows a part of the results.

Assay: chemical genetic growth profiling, strain panel (AID 1159580);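 note: tested at 20 µM; growth read once vehicle control cultures reached saturation at 30 °C; 1 = growth at the plate median or of vehicle wells; lower values mean less growth of the strain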
Conditions: S. cerevisiae deletion strains, growth OD

Measured: normalized growth

CC(=O)OC1C(=O)C2(C)C(O)CC3OCC3(OC(C)=O)C2C(OC(=O)c2ccccc2)C2(O)CC(OC(=O)C(O)C(NC(=O)c3ccccc3)c3ccccc3)C(C)=C1C2(C)C (stereo not drawn)
inactive: locus YCL061C, strain MRC1 (second series), hits give low values 0.996 | locus YDR363W, strain ESC2, hits give low values 0.984 | locus YER002W, strain NOP16, hits give low values 1 | locus YMR307W, strain GAS1, hits give low values 0.975 | locus YNL128W, strain TEP1, hits give low values 1 | locus YNL197C, strain WHI3, hits give low values 0.981 | locus YNL224C, strain SQS1, hits give low values 1.03 | locus YPL241C, strain CIN2, hits give low values 0.995
